# Assay results taken from PubChem BioAssay (Tox21).
# A number with no mark means an inactive call. Results filed as inconclusive are left out. Where a call stands in place of a potency, no number is given. Active and inactive are the calls of the source. The call rests on the fitted dose curve; in most records, active means well fitted curve in the direction sought with a large enough effect in the repeat runs; inconclusive means weak or mixed curves; inactive means no such curve, though single readings can be large; an effect the other way counts as inactive or inconclusive.
# Columns and labels:
# [1] = Caspase-3/7 induction in HepG2 cells by small molecules, qHTS assay (AID 1346978); further: nearly all actives have a fitted effect of over 15% in size
# Procedure, shortened: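 Wild-type HepG2 cells (2,000/well) were settled 5 h at 37 C, 5% CO2, then exposed to compounds in DMSO for 17 h. Caspase-3/7 activity was read by luminescence 30 min after adding Caspase-Glo 3/7 reagent at room temperature.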
# [2] = Caspase-3/7 induction in CHO-K1 cells by small molecules, qHTS cell viability counter screen (AID 1346979); further: nearly all actives have a fitted effect of over 35% in size
# Procedure, shortened: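 Viability readout by fluorescence (CellTiter-Fluor) on wild-type CHO-K1 cells exposed for 16hr at 37C and 5% CO2 to compounds delivered in DMSO; reagent incubated 1hr before reading.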
# [3] = Caspase-3/7 induction in CHO-K1 cells by small molecules, qHTS assay (AID 1346980); further: nearly all actives have a fitted effect of over 15% in size
# Procedure, shortened: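 Wild-type cells were seeded at 1,500 per well and settled 5 hr at 37 C, 5% CO2, then exposed to DMSO-dissolved compounds for 17 hr. Caspase-Glo 3/7 reagent was added, and luminescence was read after 30min at room temperature.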
# [4] = Caspase-3/7 induction in HepG2 cells by small molecules, qHTS cell viability counter screen (AID 1346981); further: series mostly up to about 92 µM; nearly all actives have a fitted effect of over 30% in size
# Procedure, shortened: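 Steps: seed 2,000 HepG2 cells per well; incubate 5 hr at 37 C; pin-add compounds in DMSO; incubate 16 hr; add CellTiter-Fluor; after 1 hr at 37 C and 5% CO2, read fluorescence.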
# [5] = biological target: Nuclear receptor subfamily 1 group I member 2 (Homo sapiens) (UniProt O75469); experiment: Human pregnane X receptor (PXR) small molecule agonists, qHTS assay (AID 1346982); further: nearly all actives have a fitted effect of over 35% in size; further: potency means the concentration at half of the fitted maximal effect
# Sequence of Nuclear receptor subfamily 1 group I member 2 (Homo sapiens) (O75469 whole entry, looked up): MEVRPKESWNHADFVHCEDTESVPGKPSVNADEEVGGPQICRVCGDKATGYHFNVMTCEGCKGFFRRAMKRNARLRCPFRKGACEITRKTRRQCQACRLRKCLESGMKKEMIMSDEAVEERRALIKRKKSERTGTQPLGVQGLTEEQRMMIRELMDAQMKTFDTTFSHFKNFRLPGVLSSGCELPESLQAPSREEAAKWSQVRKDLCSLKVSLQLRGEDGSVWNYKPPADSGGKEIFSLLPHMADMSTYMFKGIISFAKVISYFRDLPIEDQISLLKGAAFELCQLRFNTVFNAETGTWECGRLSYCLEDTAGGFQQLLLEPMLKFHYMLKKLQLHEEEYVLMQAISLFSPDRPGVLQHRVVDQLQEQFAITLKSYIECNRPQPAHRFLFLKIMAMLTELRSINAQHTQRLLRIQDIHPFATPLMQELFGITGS
# Procedure, shortened: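 Agonist mode qHTS: PXR-Luc HepG2 cells plated 5 hr before DMSO-dissolved compounds were pinned in, cultured 24 hr at 37 C, 5% CO2; ONE-Glo luminescence readout.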
# [6] = biological target: Cytochrome P450 2C19 (Homo sapiens) (UniProt P33261); experiment: Cytochrome P450 Family 2 Subfamily C Member 19 (CYP2C19) small molecule antagonists: luciferase reporter qHTS assay (AID 1671197); further: nearly all actives have a fitted effect of over 65% in size; further: potency means the concentration at half of the fitted maximal effect
# Sequence of Cytochrome P450 2C19 (Homo sapiens) (P33261 whole entry, looked up): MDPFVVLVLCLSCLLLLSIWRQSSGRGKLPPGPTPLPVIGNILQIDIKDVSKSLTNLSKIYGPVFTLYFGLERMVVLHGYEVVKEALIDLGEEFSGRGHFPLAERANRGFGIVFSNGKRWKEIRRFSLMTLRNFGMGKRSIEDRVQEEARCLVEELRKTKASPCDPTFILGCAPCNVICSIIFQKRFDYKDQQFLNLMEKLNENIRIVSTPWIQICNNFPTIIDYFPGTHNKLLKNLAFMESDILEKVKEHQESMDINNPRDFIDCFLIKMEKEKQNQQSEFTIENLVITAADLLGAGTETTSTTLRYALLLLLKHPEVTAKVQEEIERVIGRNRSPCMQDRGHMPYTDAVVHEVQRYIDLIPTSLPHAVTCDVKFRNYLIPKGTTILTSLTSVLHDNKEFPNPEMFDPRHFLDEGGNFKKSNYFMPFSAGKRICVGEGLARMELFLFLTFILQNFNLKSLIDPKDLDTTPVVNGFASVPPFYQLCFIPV
# Procedure, shortened: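 P450-Glo CYP2C19 system: enzyme-substrate mix with compound 10 min at room temperature, then NADPH regeneration solution, 1 h at 37C. Proluciferin-to-luciferin conversion detected by luminescence after 20 min with detection reagent; ketoconazole as positive control.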
# [7] = biological target: Cytochrome P450 2D6 (Homo sapiens) (UniProt P10635); experiment: Cytochrome P450 Family 2 Subfamily D Member 6 (CYP2D6) small molecule antagonists: luciferase reporter qHTS assay (AID 1671196); further: nearly all actives have a fitted effect of over 50% in size; further: potency means the concentration at half of the fitted maximal effect
# Sequence of Cytochrome P450 2D6 (Homo sapiens) (P10635 whole entry, looked up): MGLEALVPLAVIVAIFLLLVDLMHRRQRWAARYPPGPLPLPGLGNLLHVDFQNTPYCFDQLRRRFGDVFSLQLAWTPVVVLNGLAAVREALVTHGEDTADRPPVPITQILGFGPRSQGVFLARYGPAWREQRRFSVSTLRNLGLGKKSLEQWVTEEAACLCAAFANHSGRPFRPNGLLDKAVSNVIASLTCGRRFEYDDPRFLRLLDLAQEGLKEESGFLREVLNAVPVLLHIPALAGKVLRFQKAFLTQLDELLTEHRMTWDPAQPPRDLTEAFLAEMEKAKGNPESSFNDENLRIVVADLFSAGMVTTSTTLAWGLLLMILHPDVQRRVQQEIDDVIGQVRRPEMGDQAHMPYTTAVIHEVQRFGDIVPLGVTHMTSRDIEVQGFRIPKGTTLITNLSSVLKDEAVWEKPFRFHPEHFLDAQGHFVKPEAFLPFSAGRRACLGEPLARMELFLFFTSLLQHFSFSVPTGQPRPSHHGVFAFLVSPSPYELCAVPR
# Procedure, shortened: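 P450-Glo format: CYP2D6 converts a proluciferin substrate to luciferin in an NADPH-driven reaction lasting 1 h at room temperature. Light output, proportional to CYP2D6 activity, reflects interference by test chemicals.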
# [8] = biological target: Nuclear receptor subfamily 1 group I member 2 (Rattus norvegicus) (UniProt Q9R1A7); experiment: Rat pregnane X receptor (rPXR) activation by small molecules, qHTS assay (AID 1346983); conditions: rPXR luciferase reporter cells, One-Glo luminescence, 24 h; max activation: stronger effect = higher value; further: nearly all actives have a fitted effect of over 20% in size
# Sequence of Nuclear receptor subfamily 1 group I member 2 (Rattus norvegicus) (Q9R1A7 whole entry, looked up): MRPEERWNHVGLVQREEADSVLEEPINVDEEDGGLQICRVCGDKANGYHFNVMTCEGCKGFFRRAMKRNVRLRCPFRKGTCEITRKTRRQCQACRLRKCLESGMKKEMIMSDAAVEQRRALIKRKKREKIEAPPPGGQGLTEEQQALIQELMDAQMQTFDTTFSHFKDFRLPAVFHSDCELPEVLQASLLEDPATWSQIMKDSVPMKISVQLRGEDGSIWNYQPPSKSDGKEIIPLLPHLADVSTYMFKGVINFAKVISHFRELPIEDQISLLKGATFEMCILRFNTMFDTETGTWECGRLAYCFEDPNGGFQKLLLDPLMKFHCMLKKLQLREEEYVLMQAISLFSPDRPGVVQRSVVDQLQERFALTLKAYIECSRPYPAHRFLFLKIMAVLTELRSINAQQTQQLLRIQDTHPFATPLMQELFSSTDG
# Procedure, shortened: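 Cell-based rPXR luciferase reporter assay, 2,000 cells per well, rested 5hr at 37 C before compound addition in DMSO, then 24 hr at 37 C. One-Glo reagent was added and luminescence read after 30 min at room temperature.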
# [9] = biological target: Nuclear receptor subfamily 1 group I member 2 (Homo sapiens) (UniProt O75469); experiment: CYP3A4 induction through human pregnane X receptor (PXR) by small molecules, qHTS assay (AID 1346984); further: nearly all actives have a fitted effect of over 40% in size
# Procedure, shortened: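 Steps: seed DPX-2 cells, 5 hr at 37C; pin-transfer compounds; 24 hr at 37C; add Luciferin-IPA (3uM final), 3 hr at 37C; add One-Glo, 30 min RT; read luminescence.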
# [10] = biological target: Nuclear receptor subfamily 1 group I member 2 (Homo sapiens) (UniProt O75469); experiment: Human pregnane X receptor (PXR) activation by small molecules, qHTS assay (AID 1346985); further: nearly all actives have a fitted effect of over 40% in size; further: potency means the concentration at half of the fitted maximal effect
# Procedure, shortened: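 DPX-2 cells (HepG2 co-transfected with a PXR response element and a CYP3A4-promoter luciferase construct) were seeded at 2,000 per well, rested 5 hr at 37C, then exposed to DMSO-dissolved compounds for 24 hr. Activation was read as luciferase luminescence.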
Compound,outcome [1],Potency [2],outcome [3],Potency [4],Potency [5],Potency [6],Potency [7],max activation [8] [%],Potency [9],Potency [10]
O=C(O)CCCC[P+](c1ccccc1)(c1ccccc1)c1ccccc1,inactive,inactive,inactive,inactive,inactive,inactive,,,,
COC(=O)Nc1ccc(Cl)c(Cl)c1,inactive,inactive,inactive,inactive,60.8 µM (active),17.7 µM (active),inactive,,,
CCN1CCOCC1,inactive,inactive,inactive,inactive,inactive,22 µM (active),6.21 µM (active),,,
COc1cc(C)nc(-n2nc(C)cc2OC)n1,inactive,inactive,inactive,inactive,,,,0.673,,
CCNS(=O)(=O)c1ccc(C)cc1,inactive,inactive,inactive,inactive,inactive,20.6 µM (active),,,,
CCCCCC(C)N (centres undefined),inactive,inactive,inactive,,inactive,inactive,inactive,-3.3,inactive,inactive
CC(C)C(=O)OC(=O)C(C)C,inactive,inactive,inactive,inactive,,inactive,,,,
COc1cc(-c2ccc(=O)[nH]n2)ccc1OC(F)F,inactive,inactive,inactive,inactive,,,4.36 µM (active),,,
CCCCCCCCCCCCSC,inactive,inactive,inactive,inactive,,inactive,inactive,,,
CCOC(=O)c1cnc2c(cnn2CC)c1NN=C(C)C,inactive,inactive,inactive,inactive,,30.9 µM (active),,,inactive,8.91 µM (active)
CCC(C(=O)NC(=O)NC(C)=O)c1ccccc1 (centres undefined),inactive,inactive,inactive,inactive,,inactive,inactive,,,
